Test results: PubChem BioAssay (Tox21)
Records with an inconclusive call do not appear. Unmarked numbers belong to inactive results. The call rests on the fitted dose curve.

Assay: p53 small molecule agonists, cell-based qHTS assay with human liver microsomes: qHTS cell viability counter screen (AID 1963579); further: nearly all actives have a fitted effect of over 45% in size
Conditions: p53RE-bla HCT-116 viability, ATP luminescence, 16 h, HLM; series mostly up to 66 µM; activity change, negative = cytotoxicity: at the top concentration
From the text: National Center for Advancing Translational Sciences [NCATS]
Division of Preclinical Innovation [DPI]
U.S. Environmental Protection Agency [EPA]
National Institutes of Environmental Health Sciences [NIEHS]
National Toxicology Program [NTP]
U.S. Food and Drug Administration [FDA]
p53, a tumor suppressor protein, is activated following cellular insult, including DNA damage and other cellular stresses. The activation of p53 regulates cell fate by inducing DNA repair, cell cycle arrest, apoptosis, or cellular senescence. The activation of p53, therefore, is a good indicator of DNA damage and other cellular stresses. […] The activation of the reporter gene under culture conditions can be detected by fluorescence intensity. This cell line was used to screen the Tox21 10K compound library in the condition of presence of human liver microsomes and to identify agonists that activate the p53 signaling pathway after in vitro metabolic activation (Ooka et al., Archive of Toxicology 96:1975-1987, 2022).
Tox21 Assay Protocol Summary:
The p53RE-bla cells were dispensed at 4,000cells/3ul/well in 1536-well black-clear bottom plates. After the assay plates were incubated at 37 C, 5% CO2 incubator for 5 hours, 23 nL of compounds dissolved in DMSO, positive controls or DMSO only was transferred to the assay plate. Following compound addition, 3 uL of human liver microsomes (XenoTech, Kansas City, KS) at final concentration of 0.5 mg/mL and 1uL of B-Nicotinamide adenine dinucleotide 2'-phosphate (NADPH) at final concentration of 0.5 mg/mL were transferred to the assay plate. The plates were incubated at 37 C for 16 hours. 1 uL of LiveBLAzer detection mixture was added to each well and the plates were incubated at room temperature in the dark for 2 h. Fluorescence intensity at 460 and 530 nm emission and 405 nm excitation were measured by an Envision plate reader. For cell viability readout that measures cytotoxicity, 4 ul/well of CellTiter-Glo reagent was added into the assay plates using a Flying Reagent Dispenser. After 30 min incubation at room temperature, the luminescence intensity in the plates was measured using a ViewLux plate reader.
On the % scale 0 is the no-effect control and ±100 the full control effect.

Row | SMILES | activity change, negative = cytotoxicity
1 | CCOc1cc(OCC)c(C(=O)CCC(=O)O)cc1OCC | 28.9% [at 30.3 µM]
2 | NC(=O)NC(=O)Cc1ccccc1 | -4.98% [at 30.3 µM]
3 | Cc1ccc(=O)n(-c2ccccc2)c1 | -3.4% [at 30.3 µM]
4 | CCCCCCCCCCCCCCCCOP(=O)([O-])OCC[N+](C)(C)C | -6.63% [at 30.3 µM]
5 | C#CCN[C@@H]1CCc2ccccc21 | 2.48% [at 30.3 µM]
6 | CC(C)NCCCC1(C(N)=O)c2ccccc2-c2ccccc21 | -1.39% [at 30.3 µM]
7 | CCCCCCCCCCCCCCCCCO | -0.024% [at 13.5 µM]
8 | Cc1cccc(C)c1NC(=O)c1ccccc1C(=O)O | 3.3% [at 30.3 µM]
9 | Nc1ccc(S(=O)(=O)Nc2ccnn2-c2ccccc2)cc1 | 1.97% [at 13.5 µM]
10 | CCCCCCCC(=O)Oc1c(Br)cc(C#N)cc1Br | -25.3%
11 | CCC=CC#N | -1.19%
12 | CC1=NC(C)OC1C (stereo not given) | -0.508%
13 | CC(C)(Sc1cc(C(C)(C)C)c(O)c(C(C)(C)C)c1)Sc1cc(C(C)(C)C)c(O)c(C(C)(C)C)c1 | -1.44% [at 30.3 µM]
14 | CC(=O)Nc1ccccc1C | -3.37%
15 | NC(=O)CC[C@@H]1NC(=O)[C@H](Cc2ccccc2)NC(=O)[C@H](Cc2ccc(O)cc2)NC(=O)CCSSC[C@@H](C(=O)N2CCC[C@H]2C(=O)N[C@@H](CCCN=C(N)N)C(=O)NCC(N)=O)NC(=O)[C@H](CC(N)=O)NC1=O | -1.2% [at 30.3 µM]
16 | C#CC(C)N(C)C(=O)Nc1ccc(Cl)cc1 (stereo not given) | 8.7%
17 | CCOC(=O)[C@H](CCc1ccccc1)N[C@@H](C)C(=O)N1Cc2cc(OC)c(OC)cc2C[C@H]1C(=O)O | -0.678% [at 30.3 µM]
18 | CCCCCCCCCCCCCCBr | -4.62%
19 | Cc1ccc(S(=O)(=O)NC(=O)NN2CC3CCCC3C2)cc1 (stereo not given) | -9.39% [at 30.3 µM]
20 | Cc1cc(=O)[nH]c(=O)[nH]1 | 1.18%

Row | SMILES | activity change, negative = cytotoxicity
21 | C[C@H]1O[C@H](O[C@H]2[C@H](O)[C@@H](O)[C@@H](O[C@H]3[C@H](O)[C@@H](O)[C@H](O)O[C@@H]3CO)O[C@@H]2CO)[C@H](O)[C@@H](O)[C@@H]1N[C@H]1C=C(CO)[C@@H](O)[C@H](O)[C@H]1O | 5.53% [at 30.3 µM]
22 | O=C(CCCl)NCc1ccccc1 | 1.66% [at 30.3 µM]
23 | CC(=O)Nc1ccc(S(=O)(=O)Nc2cc(C)on2)cc1 | 2.01% [at 30.3 µM]
24 | Cc1cc(CCCOc2c(C)cc(-c3noc(C(F)(F)F)n3)cc2C)on1 | -10.8% [at 30.3 µM]
25 | CC(NC(CCc1ccccc1)C(=O)O)C(=O)N1C(=O)N(C)CC1C(=O)O (stereo not given) | -9.39% [at 30.3 µM]
26 | CC(C)C(O)C(C)(C)CO (stereo not given) | -10%
27 | CC(C)(C)C(=O)O | 1.3%
28 | COc1ccc2[nH]c(S(=O)Cc3ncc(C)c(OC)c3C)nc2n1 (stereo not given) | 1.21% [at 30.3 µM]
29 | CCCCCN(CCCCC)C(=O)C(CCC(=O)O)NC(=O)c1ccc(Cl)c(Cl)c1 (stereo not given) | -15.5% [at 30.3 µM]
30 | CCOC(=O)C(C)(C)C | -12.1%
31 | CCOC(=O)CC(=O)c1cc(F)c(Cl)nc1Cl | 7.07%
32 | O=C(c1ccc(O)cc1)c1ccc(O)cc1 | -4.46%
33 | CN1CCC(=C2c3ccccc3C=Cc3ccccc32)CC1 | 20.5% [at 30.3 µM]
34 | Clc1ccnc(Cl)n1 | -8.56%
35 | CCCCCCCCC(=O)Cl | -9.97%
36 | CC1(C)CC(O)CC(C)(C)N1 | -2.7%
37 | O=C1OCc2ccccc21 | 3.98%
38 | c1cc[nH]c1 | 6.71%
39 | CCn1cc(C(=O)O)c(=O)c2cc(F)c(N3CCNC(C)C3)c(F)c21 (stereo not given) | -7.98% [at 30.3 µM]
40 | Oc1cccc(O)c1O | 4.2%
